# PubChem BioAssay (EPA / NIEHS)
# Records with an inconclusive call do not appear. The source made the active and inactive calls. How the source made its calls: active means hit-call score of the fitted dose curve at least 0.9, where 1 is the maximum; inconclusive means response in the unintended direction; inactive means score below 0.9.
# Assays:
# [1] = biological target: Cytochrome P450 2C19 (Homo sapiens) (UniProt P33261); experiment: NVS_ADME_hCYP2C19: NovaScreen (NVS) CYP450-related Enzyme Activity (ADME) Assay for human CYP2C19 (AID 2283113);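 further: potency for inhibition seen as loss of fluorescent signal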
# Outline: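 Recombinant insect-cell-expressed enzyme, fluorescent substrate, 1 h after chemical addition, fluorescence intensity. Baseline = acetonitrile vehicle; activity scored as signal loss. Primary HTS single concentration 10 uM, duplicate; actives retested in concentration series.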
# [2] = biological target: Sodium channel protein type 1 subunit alpha (Rattus norvegicus) (UniProt P04774); experiment: NVS_IC_rNaCh_site2: NovaScreen (NVS) Ion Channel Assay for rat Sodium Channel, Site 2 (NaCh) (AID 2283322);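 further: hit means loss of radioligand binding signal relative to DMSO so AC50 marks displacement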
# Outline: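 Initial duplicate single-point testing at 25 uM, followed by concentration-response runs for actives. Binding of radioligand to rat forebrain membranes quantified after 1 h via filter-based radiodetection.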
# [3] = biological target: D(1A) dopamine receptor (Homo sapiens) (UniProt P21728); experiment: NVS_GPCR_hDRD1: NovaScreen (NVS) G Protein-Coupled Receptor Assay for human Dopamine Receptor D1 (DRD1) (AID 2283269)
# Outline: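 HEK293-derived receptor preparation; radioligand competitive displacement; 1 h; filtration + scintillation counting. DMSO = negative control/baseline. Primary: 25 uM, duplicate; secondary: concentration–response for actives.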
# [4] = biological target: human Thromboxane A2 Receptor (TXA2), TBXA2R (gene 6915) (UniProt P21731); experiment: NVS_GPCR_hTXA2: NovaScreen (NVS) G Protein-Coupled Receptor Assay for human Thromboxane A2 Receptor (TXA2) (AID 2283282);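 further: actives reduce bound radioligand signal relative to DMSO baseline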
# Outline: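 Filter scintillation counting of bound radioligand, human platelet protein, 1 h exposure. Single-concentration duplicates (25 uM) first, concentration-response follow-up for actives. Binding loss scored against DMSO baseline.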
# [5] = biological target: human Matrix Metalloproteinase-9 (MMP9), MMP9 (gene 4318) (UniProt P14780); experiment: NVS_ENZ_hMMP9: NovaScreen (NVS) Enzymatic Assay for human Matrix Metalloproteinase-9 (MMP9) (AID 2283190);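 further: cell-free recombinant MMP9 protease activity read by fluorescent substrate signal; active means inhibition seen as loss of fluorescence signal versus DMSO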
# Outline: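 Inhibition was scored as loss of fluorescence signal against DMSO controls. The recombinant protease was exposed to chemicals for 1 hour before reading; initial testing used 25 uM in duplicate.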
# [6] = biological target: guinea pig Leukotriene D4 Receptor (LTD4), CYSLTR1 (gene 100135514) (UniProt Q2NNR5); experiment: NVS_GPCR_gLTD4: NovaScreen (NVS) G Protein-Coupled Receptor Assay for guinea pig Leukotriene D4 Receptor (LTD4) (AID 2283248)
# Outline: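 Guinea pig lung membrane preparation; bound radioligand measured by filter scintillation after 1 h, loss of signal versus DMSO marking displacement. Compounds tested at 25 uM in duplicate, hits retested to max 50 uM.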
# [7] = biological target: human Opioid Receptor Mu (Opiate Mu), OPRM1 (gene 4988) (UniProt P35372); experiment: NVS_GPCR_hOpiate_mu: NovaScreen (NVS) G Protein-Coupled Receptor Assay for human Opioid Receptor Mu (Opiate Mu) (AID 2283290);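 further: hits lower bound tracer signal versus DMSO meaning displacement of the ligand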
# Outline: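 CHO-derived receptor protein, cell-free; radioligand displacement, filtration + scintillation counting, read at 2.5 h. DMSO = negative control/baseline. Primary: 25 uM single conc, duplicate; secondary: concentration series.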
# [8] = biological target: human Caspase 5 (CASP5), CASP5 (gene 838) (UniProt P51878); experiment: NVS_ENZ_hCASP5: NovaScreen (NVS) Enzymatic Assay for human Caspase 5 (CASP5) (AID 2283137)
# Outline: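 Fluorescent substrate readout of CASP5 activity (loss-of-signal), measured 2 h post-dose. Protein expressed in E. coli. Primary screen duplicate at 25 uM; actives meeting threshold (e.g., 30% inhibition) rerun singleton, max 50 uM.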
# [9] = biological target: human Phosphoinositide 3-kinase alpha (PI3Ka), PIK3CA (gene 5290) (UniProt P42336); experiment: NVS_ENZ_hPI3Ka: NovaScreen (NVS) Enzymatic Assay for human Phosphoinositide 3-kinase alpha (PI3Ka) (AID 2283196)
# Outline: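 Chemicals were first screened at 25 uM in duplicate, then hits were run as concentration series up to 50 uM. Enzyme activity was measured by fluorescence after mobility-shift separation, with loss of signal relative to DMSO taken as activity.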
# [10] = biological target: human Neurokinin, NK2 Receptor, TACR2 (gene 6865) (UniProt P21452); experiment: NVS_GPCR_hNK2: NovaScreen (NVS) G Protein-Coupled Receptor Assay for human Neurokinin, NK2 Receptor (AID 2283278);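 further: actives reduce bound radioligand signal relative to DMSO baseline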
# Outline: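 Filter-based scintillation counting measured radioligand bound to receptor extracted from CHO cells, 4 hours after compound addition. Chemicals screened first at 25 uM in duplicate, with actives retested in concentration series relative to DMSO.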
# [11] = biological target: rat Adrenergic Receptor, Alpha 2 (Adra2), Non-selective Binding, Adra2a (gene 25083) (UniProt P22909); experiment: NVS_GPCR_rAdra2_NonSelective: NovaScreen (NVS) G Protein-Coupled Receptor Assay for rat Adrenergic Receptor, Alpha 2 (Adra2), Non-selective Binding (AID 2283299)
# Outline: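 Filter-based scintillation counting of radioligand binding to rat cortical membrane receptors, measured 1.25 hours post-dosing; loss of signal versus DMSO indicates displacement. Initial single-concentration duplicate at 25 uM, then concentration series.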
# [12] = biological target: rat Thyrotropin Releasing Hormone Receptor (TRH), Trhr (gene 25570) (UniProt Q01717); experiment: NVS_GPCR_rTRH: NovaScreen (NVS) G Protein-Coupled Receptor Assay for rat Thyrotropin Releasing Hormone Receptor (TRH) (AID 2283329);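 further: hit means lower bound tracer signal versus DMSO baseline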
# Outline: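 Rat forebrain membrane prep, radioligand displacement, filter scintillation readout at 4 h. Single conc 25 uM, duplicate; actives retested as concentration series. DMSO = negative control/baseline.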
# [13] = biological target: human Phosphodiesterase 10 (PDE10), PDE10A (gene 10846) (UniProt Q9Y233); experiment: NVS_ENZ_hPDE10: NovaScreen (NVS) Enzymatic Assay for human Phosphodiesterase 10 (PDE10) (AID 2283195)
# Outline: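 Biochemical single-readout PDE10A assay, cell-free, extracted protein. Compounds first screened at 25 uM in duplicate, hits then titrated to 50 uM max. Activity measured after 1 h; loss-of-signal fitted against DMSO negative control.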
# [14] = biological target: human Beta-secretase (BACE), BACE1 (gene 23621) (UniProt P56817); experiment: NVS_ENZ_hBACE: NovaScreen (NVS) Enzymatic Assay for human Beta-secretase (BACE) (AID 2283140);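 further: hits are inhibitors that reduce fluorescent substrate signal versus DMSO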
# Outline: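 SF9-expressed enzyme, cell-free; fluorescent substrate readout after 1 h. Screened at 25 uM single concentration, duplicate; hits retested in concentration series. Activity relative to DMSO baseline, loss-of-signal.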
# [15] = biological target: human Dual Specificity Protein Phosphatase 3 (DUSP3), DUSP3 (gene 1845) (UniProt P51452); experiment: NVS_ENZ_hDUSP3: NovaScreen (NVS) Enzymatic Assay for human Dual Specificity Protein Phosphatase 3 (DUSP3) (AID 2283152);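 further: phosphatase activity of recombinant human DUSP3 on a fluorogenic substrate without cells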
# Outline: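 Cell-free fluorescence-intensity enzyme activity assay with recombinant protein and substrate; loss of signal fitted relative to DMSO baseline. Primary screen in duplicate at 25 uM, actives then run in concentration series; measured 0 h after dosing.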
# [16] = biological target: human Ephrin type-A Receptor 1 (EphA1), EPHA1 (gene 2041) (UniProt P21709); experiment: NVS_ENZ_hEphA1: NovaScreen (NVS) Enzymatic Assay for human Ephrin type-A Receptor 1 (EphA1) (AID 2283158);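 further: activity is signal loss versus DMSO meaning EphA1 kinase inhibition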
# Outline: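 Recombinant kinase, fluorescent substrate, mobility-shift separation, fluorescence read at 1 h. Single-point duplicates at 25 uM; hits (e.g., ≥30% inhibition) run singleton concentration-response, max 50 uM. DMSO = negative control/baseline.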
# [17] = biological target: human Vascular Endothelial Growth Factor Receptor 1 (VEGFR1), FLT1 (gene 2321) (UniProt P17948); experiment: NVS_ENZ_hVEGFR1: NovaScreen (NVS) Enzymatic Assay for human Vascular Endothelial Growth Factor Receptor 1 (VEGFR1) (AID 2283226)
# Outline: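 Kinase activity of recombinant human VEGFR1 was read by fluorescence after electrophoretic separation of product from substrate, 1 h post-dosing; initial duplicate single-point testing at 25 uM, followed by concentration-series follow-up, with DMSO as baseline.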
# [18] = biological target: human Adenosine A2a Receptor (AdoRA2a), ADORA2A (gene 135) (UniProt P29274); experiment: NVS_GPCR_hAdoRA2a: NovaScreen (NVS) G Protein-Coupled Receptor Assay for human Adenosine A2a Receptor (AdoRA2a) (AID 2283256)
# Outline: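 HEK293-derived receptor preparation, radioligand displacement, 1.5 h, filtration + scintillation read. Loss of bound signal scored vs DMSO. Single-point 25 uM in duplicate first, then concentration-response for actives.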
# [19] = biological target: Muscarinic acetylcholine receptor M2 (Homo sapiens) (UniProt P08172); experiment: NVS_GPCR_hM2: NovaScreen (NVS) G Protein-Coupled Receptor Assay for human Muscarinic, M2 Receptor (AID 2283273)
# Outline: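 Filter-based radiodetection read bound radioligand 1 h after dosing CHO-derived membrane protein. Single-concentration duplicates (25 uM) first, then concentration-response for actives; signal loss versus DMSO scored.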
# [20] = biological target: human Adenosine A1 Receptor (AdoRA1), ADORA1 (gene 134) (UniProt P30542); experiment: NVS_GPCR_hAdoRA1: NovaScreen (NVS) G Protein-Coupled Receptor Assay for human Adenosine A1 Receptor (AdoRA1) (AID 2283254)
# Outline: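 Hum. cortical membranes + radioligand, cmpd 1 h; filtration, scintillation count. Readout = decrease vs DMSO. Primary 25 uM dup; hits → conc. series.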
# D(1A) dopamine receptor (Homo sapiens), sequence (P21728 whole entry, looked up): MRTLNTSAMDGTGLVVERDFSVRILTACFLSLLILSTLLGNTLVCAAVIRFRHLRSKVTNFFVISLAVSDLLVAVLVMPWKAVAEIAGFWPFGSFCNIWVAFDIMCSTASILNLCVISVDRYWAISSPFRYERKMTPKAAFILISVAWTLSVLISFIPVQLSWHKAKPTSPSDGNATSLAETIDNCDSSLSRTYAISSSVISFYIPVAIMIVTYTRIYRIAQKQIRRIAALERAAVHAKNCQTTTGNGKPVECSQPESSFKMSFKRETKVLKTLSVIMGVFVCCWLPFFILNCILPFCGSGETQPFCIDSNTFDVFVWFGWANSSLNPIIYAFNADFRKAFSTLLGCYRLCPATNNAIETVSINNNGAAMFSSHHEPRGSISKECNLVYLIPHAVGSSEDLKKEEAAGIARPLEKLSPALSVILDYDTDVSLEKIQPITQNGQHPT
# human Ephrin type-A Receptor 1 (EphA1), EPHA1 (gene 2041), sequence (P21709 whole entry, looked up): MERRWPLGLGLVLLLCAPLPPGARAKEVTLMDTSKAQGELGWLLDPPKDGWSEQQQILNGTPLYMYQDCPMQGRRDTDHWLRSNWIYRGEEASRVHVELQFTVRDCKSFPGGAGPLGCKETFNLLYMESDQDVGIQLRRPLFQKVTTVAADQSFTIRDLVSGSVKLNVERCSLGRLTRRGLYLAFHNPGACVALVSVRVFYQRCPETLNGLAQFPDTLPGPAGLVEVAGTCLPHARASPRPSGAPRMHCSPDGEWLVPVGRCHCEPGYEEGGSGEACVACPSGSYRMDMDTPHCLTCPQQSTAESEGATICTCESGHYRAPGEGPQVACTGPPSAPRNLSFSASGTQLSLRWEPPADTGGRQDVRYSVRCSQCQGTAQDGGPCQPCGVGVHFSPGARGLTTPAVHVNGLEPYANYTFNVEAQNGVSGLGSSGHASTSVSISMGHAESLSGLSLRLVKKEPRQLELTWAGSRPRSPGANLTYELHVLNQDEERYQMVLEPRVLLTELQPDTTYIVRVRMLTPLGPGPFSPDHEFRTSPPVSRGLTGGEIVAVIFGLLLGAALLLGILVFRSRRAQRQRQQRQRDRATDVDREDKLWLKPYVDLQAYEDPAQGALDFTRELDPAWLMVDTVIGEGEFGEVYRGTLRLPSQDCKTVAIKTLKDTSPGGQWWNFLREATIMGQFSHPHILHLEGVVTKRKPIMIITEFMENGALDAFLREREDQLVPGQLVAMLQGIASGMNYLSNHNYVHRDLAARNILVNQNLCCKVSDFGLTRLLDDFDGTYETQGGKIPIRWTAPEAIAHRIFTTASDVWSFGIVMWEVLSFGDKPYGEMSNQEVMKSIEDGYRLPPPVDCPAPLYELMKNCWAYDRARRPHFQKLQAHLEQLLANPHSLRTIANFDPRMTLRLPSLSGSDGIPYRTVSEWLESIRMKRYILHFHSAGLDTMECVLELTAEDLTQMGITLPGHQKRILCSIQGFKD
# human Neurokinin, NK2 Receptor, TACR2 (gene 6865), sequence (P21452 whole entry, looked up): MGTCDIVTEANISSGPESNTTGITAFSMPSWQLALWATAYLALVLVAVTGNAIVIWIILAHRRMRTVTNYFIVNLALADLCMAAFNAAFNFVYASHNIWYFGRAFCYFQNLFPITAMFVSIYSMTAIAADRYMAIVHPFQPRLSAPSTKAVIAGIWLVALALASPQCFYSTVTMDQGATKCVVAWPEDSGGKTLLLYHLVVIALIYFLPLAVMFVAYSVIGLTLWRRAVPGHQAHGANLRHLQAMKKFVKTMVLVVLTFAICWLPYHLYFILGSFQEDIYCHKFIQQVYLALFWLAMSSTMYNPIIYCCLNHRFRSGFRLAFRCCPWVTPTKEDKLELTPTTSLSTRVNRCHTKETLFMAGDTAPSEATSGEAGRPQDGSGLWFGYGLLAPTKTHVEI
# rat Thyrotropin Releasing Hormone Receptor (TRH), Trhr (gene 25570), sequence (Q01717 whole entry, looked up): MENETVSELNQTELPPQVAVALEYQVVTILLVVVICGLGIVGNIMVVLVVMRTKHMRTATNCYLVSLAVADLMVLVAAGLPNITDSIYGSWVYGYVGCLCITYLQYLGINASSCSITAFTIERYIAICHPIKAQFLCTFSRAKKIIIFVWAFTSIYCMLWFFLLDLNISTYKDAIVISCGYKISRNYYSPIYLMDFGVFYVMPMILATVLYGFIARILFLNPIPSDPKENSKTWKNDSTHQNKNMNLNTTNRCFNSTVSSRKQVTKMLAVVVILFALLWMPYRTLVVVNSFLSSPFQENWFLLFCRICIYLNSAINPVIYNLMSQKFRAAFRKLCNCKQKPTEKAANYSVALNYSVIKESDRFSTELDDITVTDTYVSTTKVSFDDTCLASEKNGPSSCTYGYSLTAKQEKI
# human Thromboxane A2 Receptor (TXA2), TBXA2R (gene 6915), sequence (P21731 whole entry, looked up): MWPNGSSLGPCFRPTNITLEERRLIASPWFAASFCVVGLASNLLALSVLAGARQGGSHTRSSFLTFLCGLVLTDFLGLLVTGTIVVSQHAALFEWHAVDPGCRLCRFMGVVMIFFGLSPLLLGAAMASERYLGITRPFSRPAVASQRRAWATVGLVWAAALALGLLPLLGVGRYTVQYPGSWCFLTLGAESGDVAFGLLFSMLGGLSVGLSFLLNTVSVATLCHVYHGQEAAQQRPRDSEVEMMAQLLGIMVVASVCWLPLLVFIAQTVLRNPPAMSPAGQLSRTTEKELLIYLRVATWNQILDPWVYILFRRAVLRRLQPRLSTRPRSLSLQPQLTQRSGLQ
# human Beta-secretase (BACE), BACE1 (gene 23621), sequence (P56817 whole entry, looked up): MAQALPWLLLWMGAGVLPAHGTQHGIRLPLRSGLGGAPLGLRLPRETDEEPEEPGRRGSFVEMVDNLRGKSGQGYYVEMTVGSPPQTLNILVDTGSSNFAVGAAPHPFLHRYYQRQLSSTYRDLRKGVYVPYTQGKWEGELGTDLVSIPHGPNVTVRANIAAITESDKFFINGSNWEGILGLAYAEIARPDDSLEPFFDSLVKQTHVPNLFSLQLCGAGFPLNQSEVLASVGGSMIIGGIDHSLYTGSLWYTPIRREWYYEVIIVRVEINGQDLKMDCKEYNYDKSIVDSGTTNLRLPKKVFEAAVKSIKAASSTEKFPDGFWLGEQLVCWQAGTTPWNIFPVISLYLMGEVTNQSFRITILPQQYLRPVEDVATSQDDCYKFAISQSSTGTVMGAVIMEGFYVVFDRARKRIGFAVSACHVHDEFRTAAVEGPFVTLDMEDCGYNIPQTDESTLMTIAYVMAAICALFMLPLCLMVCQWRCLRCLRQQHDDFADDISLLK
# human Opioid Receptor Mu (Opiate Mu), OPRM1 (gene 4988), sequence (P35372 whole entry, looked up): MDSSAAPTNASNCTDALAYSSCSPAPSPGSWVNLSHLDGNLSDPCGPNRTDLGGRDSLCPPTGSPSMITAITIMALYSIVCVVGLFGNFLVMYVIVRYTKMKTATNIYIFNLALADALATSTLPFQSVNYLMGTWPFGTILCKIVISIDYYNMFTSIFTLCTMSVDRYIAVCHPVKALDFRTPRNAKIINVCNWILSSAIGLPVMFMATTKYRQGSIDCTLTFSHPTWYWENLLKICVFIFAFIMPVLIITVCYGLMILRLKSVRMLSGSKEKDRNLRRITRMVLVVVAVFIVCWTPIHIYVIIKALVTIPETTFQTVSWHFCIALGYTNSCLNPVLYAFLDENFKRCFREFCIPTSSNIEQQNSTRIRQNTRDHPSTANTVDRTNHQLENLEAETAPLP
# human Matrix Metalloproteinase-9 (MMP9), MMP9 (gene 4318), sequence (P14780 whole entry, looked up): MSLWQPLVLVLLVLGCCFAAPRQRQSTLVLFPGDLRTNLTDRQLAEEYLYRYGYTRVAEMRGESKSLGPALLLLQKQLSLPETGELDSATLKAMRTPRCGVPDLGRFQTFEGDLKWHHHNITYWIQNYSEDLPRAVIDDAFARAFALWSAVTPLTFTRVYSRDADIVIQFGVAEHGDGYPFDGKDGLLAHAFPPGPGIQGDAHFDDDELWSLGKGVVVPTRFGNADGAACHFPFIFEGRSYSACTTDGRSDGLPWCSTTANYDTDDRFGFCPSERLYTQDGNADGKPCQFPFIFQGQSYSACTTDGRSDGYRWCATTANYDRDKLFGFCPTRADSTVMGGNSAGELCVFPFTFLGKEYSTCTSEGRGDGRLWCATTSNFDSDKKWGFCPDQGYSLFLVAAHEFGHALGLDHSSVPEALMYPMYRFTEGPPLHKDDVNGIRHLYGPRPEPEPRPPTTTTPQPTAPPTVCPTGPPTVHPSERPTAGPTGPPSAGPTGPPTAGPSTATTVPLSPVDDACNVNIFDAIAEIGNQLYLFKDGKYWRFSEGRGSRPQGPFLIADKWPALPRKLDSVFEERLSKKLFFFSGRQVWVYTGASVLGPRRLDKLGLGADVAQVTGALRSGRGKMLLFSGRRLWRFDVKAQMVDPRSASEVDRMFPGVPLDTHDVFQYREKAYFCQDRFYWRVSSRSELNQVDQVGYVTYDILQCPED
# rat Adrenergic Receptor, Alpha 2 (Adra2), Non-selective Binding, Adra2a (gene 25083), sequence (P22909 whole entry, looked up): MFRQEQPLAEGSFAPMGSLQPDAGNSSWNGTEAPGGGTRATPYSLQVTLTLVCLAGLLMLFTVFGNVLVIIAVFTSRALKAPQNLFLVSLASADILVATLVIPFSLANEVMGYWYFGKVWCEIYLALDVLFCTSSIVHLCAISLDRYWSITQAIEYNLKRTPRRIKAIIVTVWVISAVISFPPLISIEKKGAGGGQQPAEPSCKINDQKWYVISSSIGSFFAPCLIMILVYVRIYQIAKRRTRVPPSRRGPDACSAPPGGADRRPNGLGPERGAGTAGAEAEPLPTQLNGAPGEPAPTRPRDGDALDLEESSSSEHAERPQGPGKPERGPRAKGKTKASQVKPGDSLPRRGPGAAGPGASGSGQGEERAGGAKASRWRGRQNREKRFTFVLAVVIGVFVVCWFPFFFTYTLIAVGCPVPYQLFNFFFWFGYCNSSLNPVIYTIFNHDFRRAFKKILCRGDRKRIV
# guinea pig Leukotriene D4 Receptor (LTD4), CYSLTR1 (gene 100135514), sequence (Q2NNR5 whole entry, looked up): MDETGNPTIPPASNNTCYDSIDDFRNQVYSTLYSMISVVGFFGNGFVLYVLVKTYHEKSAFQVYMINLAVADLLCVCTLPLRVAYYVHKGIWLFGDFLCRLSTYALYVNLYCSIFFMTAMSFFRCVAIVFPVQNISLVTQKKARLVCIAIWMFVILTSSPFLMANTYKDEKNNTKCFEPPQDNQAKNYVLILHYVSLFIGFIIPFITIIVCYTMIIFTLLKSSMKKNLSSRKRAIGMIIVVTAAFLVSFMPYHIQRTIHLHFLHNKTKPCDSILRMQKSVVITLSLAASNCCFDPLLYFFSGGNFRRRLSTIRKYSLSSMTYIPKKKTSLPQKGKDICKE
smiles,measurement,setting,value
CCCCOCCOCCOC(=O)CCCCC(=O)OCCOCCOCCCC,AC50,[1],5 µM (active)
O[Si](c1ccccc1)(c1ccccc1)c1ccccc1,outcome,[2],inactive
Nc1ccc(Oc2cccc(Oc3ccc(N)cc3)c2)cc1,outcome,[3],inactive
same,outcome,[4],inactive
same,AC50,[2],12.1 µM (active)
CCCCCC=O,AC50,[5],1.86 µM (active)
c1ccc(-c2ccccc2-c2ccccc2)cc1,outcome,[6],inactive
Cc1cc(C)cc(O)c1,outcome,[7],inactive
Oc1ccc(Nc2ccccc2)cc1,AC50,[1],2.86 µM (active)
same,AC50,[8],8.26 µM (active)
same,AC50,[5],9.97 µM (active)
same,outcome,[9],inactive
same,outcome,[10],inactive
same,outcome,[11],inactive
CC(CCl)OP(=O)(OC(C)CCl)OC(C)CCl (centres undefined),outcome,[12],inactive
Nc1ccc([N+](=O)[O-])cc1O,outcome,[10],inactive
CCCCCCOC(=O)c1ccccc1,outcome,[12],inactive
C1COCCN1,AC50,[4],6.07 µM (active)
CO[Si](OC)(c1ccccc1)c1ccccc1,outcome,[13],inactive
same,AC50,[3],45.6 µM (active)
CCCCCCCCCCCCCCCC[N+](C)(C)Cc1ccccc1,AC50,[1],5 µM (active)
same,AC50,[14],6.34 µM (active)
same,AC50,[15],4.22 µM (active)
same,outcome,[16],inactive
same,outcome,[5],inactive
same,outcome,[9],inactive
same,outcome,[17],inactive
same,AC50,[18],16.4 µM (active)
same,AC50,[3],1.57 µM (active)
same,AC50,[19],0.584 µM (active)
same,AC50,[10],2.11 µM (active)
same,AC50,[7],1.44 µM (active)
same,AC50,[11],38.6 µM (active)
same,outcome,[2],inactive
CCCCC(CC)COP(=O)(O)OCC(CC)CCCC (centres undefined),outcome,[12],inactive
CCc1ccc(C(c2ccc(CC)cc2)C(Cl)Cl)cc1,AC50,[14],3.11 µM (active)
same,outcome,[16],inactive
same,outcome,[5],inactive
same,AC50,[13],14.1 µM (active)
C#C[C@]1(O)CC[C@H]2[C@@H]3CCc4cc(OC)ccc4[C@H]3CC[C@@]21C,AC50,[1],6.84 µM (active)
same,outcome,[7],inactive
same,outcome,[2],inactive
same,outcome,[12],inactive
CCN(CC)c1ccc2c(C)cc(=O)oc2c1,AC50,[14],36.4 µM (active)
same,outcome,[16],inactive
same,outcome,[13],inactive
same,outcome,[20],inactive
same,AC50,[19],10.3 µM (active)
same,AC50,[4],3.01 µM (active)
CC(=O)Nc1ccc(N=Nc2cc(C)ccc2O)cc1,AC50,[1],0.00307 µM (active)
same,outcome,[13],inactive
CC(C)=CCCC(C)CCOC(=O)C(C)C (centres undefined),outcome,[13],inactive
CCCCNc1ccccc1,AC50,[5],4.99 µM (active)
same,outcome,[6],inactive
